# Laboratory results as given in the supplement of paper PMC12645437, “Orthogonal IMiD-Degron Pairs Induce Selective Protein Degradation in Cells” (ACS Chemical Biology, 2025).
# The full ranking holds about 8,300 sequences; the median of “log2 fold change of degron read counts, EGFP-low vs EGFP+ sorted cells (limma voom), compound-induced degradation” is about -1.1, and the highest 2% start at about 3.2. For the sample, the highest values were picked, then their nearest neighbours and some sequences at random.
# T1: CRBN, Q96SW2
# T1 chain: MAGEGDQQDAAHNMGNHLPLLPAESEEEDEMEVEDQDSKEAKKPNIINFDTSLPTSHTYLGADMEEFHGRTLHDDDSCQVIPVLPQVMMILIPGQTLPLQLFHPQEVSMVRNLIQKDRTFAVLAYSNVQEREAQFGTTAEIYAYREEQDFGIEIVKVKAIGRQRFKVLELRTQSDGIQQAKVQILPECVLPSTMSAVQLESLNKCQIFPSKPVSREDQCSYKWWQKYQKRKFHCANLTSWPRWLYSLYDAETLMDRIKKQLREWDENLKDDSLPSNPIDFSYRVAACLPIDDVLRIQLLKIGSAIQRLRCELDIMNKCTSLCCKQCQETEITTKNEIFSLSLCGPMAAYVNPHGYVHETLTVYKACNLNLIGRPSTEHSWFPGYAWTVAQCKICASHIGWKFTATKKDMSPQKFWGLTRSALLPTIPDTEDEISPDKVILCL
# B1: 46F_47R_49P_50I_52G_53H_54E_55F_67L_, Q9UKT9 (peptide)
# chain: FRCPICGHEFTQKGNLLRHIKL
# B2: 46F_47T_49E_50Q_52G_53A_54H_55F_67L_, Q9UKT9 (peptide)
# chain: FTCEQCGAHFTQKGNLLRHIKL
# B3: 46F_47V_49N_50Q_52G_53H_54N_55F_67L_, Q9UKT9 (peptide)
# chain: FVCNQCGHNFTQKGNLLRHIKL
# B4: 46F_47V_49E_50I_52G_53A_54K_55F_67L_, Q9UKT9 (peptide)
# chain: FVCEICGAKFTQKGNLLRHIKL
# B5: 46F_47R_49E_50I_52G_53A_54K_55F_67L_, Q9UKT9 (peptide)
# chain: FRCEICGAKFTQKGNLLRHIKL
# B6: 46F_47M_49E_50I_52G_53A_54K_55F_67L_, Q9UKT9 (peptide)
# chain: FMCEICGAKFTQKGNLLRHIKL
# B7: 46F_47G_49E_50I_52G_53A_54K_55F_67L_, Q9UKT9 (peptide)
# chain: FGCEICGAKFTQKGNLLRHIKL
# B8: 46F_47A_49E_50I_52G_53A_54K_55F_67L_, Q9UKT9 (peptide)
# chain: FACEICGAKFTQKGNLLRHIKL
# B9: 46F_47W_49E_50I_52G_53A_54K_55F_67L_, Q9UKT9 (peptide)
# chain: FWCEICGAKFTQKGNLLRHIKL
# B10: 46F_47I_49E_50I_52G_53A_54K_55F_67L_, Q9UKT9 (peptide)
# chain: FICEICGAKFTQKGNLLRHIKL
# B11: 46F_47T_49E_50I_52G_53A_54K_55F_67L_, Q9UKT9 (peptide)
# chain: FTCEICGAKFTQKGNLLRHIKL
# B12: 46F_47F_49N_50Q_52G_53A_54A_55F_67L_, Q9UKT9 (peptide)
# chain: FFCNQCGAAFTQKGNLLRHIKL
# B13: 46L_47M_49P_50I_52G_53F_54I_55C_67L_, Q9UKT9 (peptide)
# chain: LMCPICGFICTQKGNLLRHIKL
# B14: 46L_47R_49N_50Q_52G_53F_54G_55C_67L_, Q9UKT9 (peptide)
# chain: LRCNQCGFGCTQKGNLLRHIKL
# B15: 46F_47F_49S_50V_52G_53H_54E_55F_67L_, Q9UKT9 (peptide)
# chain: FFCSVCGHEFTQKGNLLRHIKL
# B16: 46F_47C_49P_50I_52G_53A_54M_55F_67L_, Q9UKT9 (peptide)
# chain: FCCPICGAMFTQKGNLLRHIKL
# B17: 46F_47S_49N_50Q_52G_53H_54T_55F_67L_, Q9UKT9 (peptide)
# chain: FSCNQCGHTFTQKGNLLRHIKL
# B18: 46F_47M_49N_50V_52G_53A_54D_55F_67L_, Q9UKT9 (peptide)
# chain: FMCNVCGADFTQKGNLLRHIKL
# B19: 46L_47Y_49P_50I_52G_53F_54I_55C_67L_, Q9UKT9 (peptide)
# chain: LYCPICGFICTQKGNLLRHIKL
# B20: 46F_47S_49N_50V_52G_53A_54P_55F_67L_, Q9UKT9 (peptide)
# chain: FSCNVCGAPFTQKGNLLRHIKL
# B21: 46F_47K_49E_50I_52G_53A_54G_55F_67L_, Q9UKT9 (peptide)
# chain: FKCEICGAGFTQKGNLLRHIKL
# B22: 46F_47V_49E_50I_52G_53A_54G_55F_67L_, Q9UKT9 (peptide)
# chain: FVCEICGAGFTQKGNLLRHIKL
# B23: 46F_47C_49E_50I_52G_53A_54G_55F_67L_, Q9UKT9 (peptide)
# chain: FCCEICGAGFTQKGNLLRHIKL
# B24: 46F_47S_49E_50I_52G_53A_54G_55F_67L_, Q9UKT9 (peptide)
# chain: FSCEICGAGFTQKGNLLRHIKL
# B25: 46F_47M_49E_50I_52G_53A_54G_55F_67L_, Q9UKT9 (peptide)
# chain: FMCEICGAGFTQKGNLLRHIKL
# B26: 46F_47I_49P_50I_52G_53R_54G_55F_67L_, Q9UKT9 (peptide)
# chain: FICPICGRGFTQKGNLLRHIKL
# B27: 46F_47T_49P_50I_52G_53H_54H_55F_67L_, Q9UKT9 (peptide)
# chain: FTCPICGHHFTQKGNLLRHIKL
# B28: 46F_47T_49E_50Q_52G_53A_54K_55F_67L_, Q9UKT9 (peptide)
# chain: FTCEQCGAKFTQKGNLLRHIKL
# Target: T1, CRBN, Q96SW2
# Test: log2 fold change of degron read counts, EGFP-low vs EGFP+ sorted cells (limma voom), compound-induced degradation; higher = more compound-induced degradation of the degron-EGFP fusion; degrons are variants of IKZF1/3 zinc finger 2; compound dose not given here
# Conditions: Jurkat, 18 h
# [1] = compound: compound 19 (5-tert-butyl-thalidomide)
# [2] = compound: compound 22 (5-morpholino-thalidomide)
# [3] = compound: compound 33 (diphenyl IMiD analogue)
# 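Further: pooled lentiviral library of zinc finger degron-EGFP fusions in mCherry-positive Jurkat cells, FACS-sorted after compound exposure, with degron abundance counted by next-generation sequencing.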
Sequence,log2 fold change of degron read counts [1],log2 fold change of degron read counts [2],log2 fold change of degron read counts [3],log2 fold change of degron read counts (compound: thalidomide)
B1,-2.68,-2.48,-1.5,-1.35
B2,-1.82,-1.63,-0.151,-0.624
B3,-3,-3.4,-2.99,-3.15
B4,1.42,1.89,0.387,3.07
B5,-0.269,-0.354,0.56,1.68
B6,0.747,-0.267,0.58,1.27
B7,3.49,1.63,-1.11,1.73
B8,3.82,1.86,-1.82,1.35
B9,3.96,3.75,1.53,1.31
B10,0.419,2.07,0.709,2.61
B11,0.913,1.9,0.245,2.71
B12,-1.05,-0.697,-0.811,-1.91
B13,-0.334,0.292,2.06,1.27
B14,-1.13,-1.8,-1.41,-1.08
B15,-2.81,-3.34,-3.2,-2.56
B16,1.6,1.26,2.22,1.23
B17,-2.44,-2.51,-2.85,-2.59
B18,-2.78,-2.8,1.31,-1.76
B19,2.94,2.9,1.98,0.937
B20,0.819,0.453,-0.105,0.146
B21,2.69,-0.466,-0.772,0.328
B22,1.53,3.07,1.92,3.23
B23,3.68,2.09,1.63,1.42
B24,3.39,1.57,1.23,0.613
B25,2.81,1.95,2.73,1.31
B26,-2.06,-1.04,-0.776,0.0621
B27,-2.5,-2.32,-1.56,-1.14
B28,-1.64,-1.04,-1.94,0.449
